The whole screen tested about 350,000 compounds, of which about 220 (0.063%) were called active. Inconclusive results (about 4%) are left out. The call rests on the fitted dose curve; in most records, active means well fitted activation curve with a large enough effect; inconclusive means small, poorly fitted or top-dose-only effect; inactive means no such curve, though single readings can be large or run the other way. The entries come from a sample that favours actives as a whole. A call without a number means that no potency is given here.
Assay: qHTS for Activators of Integrin-Mediated Alleviation for Muscular Dystrophy; further: nearly all actives have a fitted effect of over 60% in size
Conditions: alpha7betagal myoblasts, beta-gal FDG fluorescence, 48 h; series mostly up to 38.3 µM
Source text: Integrins are a diverse family of transmembrane cell surface receptors that mediate interactions between cells and the extracellular matrix. These heterodimeric proteins are composed of alpha and beta subunits and the a7b1 interacts with laminin in the extracellular matrix and actin of the cell cytoskeleton. Both chains contribute to ligand binding, but the alpha chain mediates the specificity of the interaction. The alpha7beta1 integrin is a major laminin receptor in skeletal, cardiac and vascular smooth muscle. Mutations in the alpha7 integrin gene are responsible for muscular dystrophy in both humans and mice. The alpha7beta1 integrin is also a major modifier of muscle disease progression in various muscle diseases including Duchenne muscular dystrophy, Fukuyama muscular dystrophy and merosin deficient congenital muscular dystrophy type 1A. […] Transcriptional regulation of the alpha7 integrin gene is poorly understood and probably involves multiple transcription factors. The goal of identifying small molecules that enhance alpha7 integrin expression is two-fold: firstly, such molecules would help us gain insight into the complex transcriptional control of alpha7 integrin. It is known that alpha7 integrin expression is tightly controlled during various stages of development, disease and in response to external stimuli. The second goal of the project is to translate the above finding into a therapeutic strategy for muscular dystrophy. […] Thus this project aims to discover small molecule probes that would not only help in gaining a better understanding of the complex regulatory mechanism of alpha7 integrin expression, but also lead to development of pharmacological agents to fight muscular dystrophy. NIH Chemical Genomics Center [NCGC] NIH Molecular Libraries Probe Centers Network [MLPCN] MLPCN Grant: NS058429 Assay Submitter (PI): Dean Burkin, University of Nevada School of Medicine
A total of 250 alpha7betagal+/- myoblasts at passage 13 were dispensed using a mulitdrop from Thermo into black low base tissue culture treated microclear aurora plates in 6 ul media containing DMEM without phenol, 5% FBS, 1x GluMax and 1x Penicillin/Streptomycin. The plates were incubated 16-24 hr at 37C, 5% CO2, 95% humidity covered with low evaporation stainless steel lids from Kalypsys. Compounds were then dispensed using a Kalypsys pintool to deliver 23 nl/well compounds in DMSO (diluted into 6 uL resulting in a 1:260 dilution of compound). The control compound used was the cdk2 inhibitor SU9516 from Tocirs (found in the initial LOPAC screen). The plates were incubated for 48 hours at 37C, 5% CO2, 95% humidity using the same stainless steel lids. After incubation with compound, 5 ul of the media was aspirated using the Kalypsys washer/dispenser and 3 ul of the Mammalian Protein Extraction Reagent (MPER) lysis buffer (Thermo Fisher) was added. The plates were spun at 2000 rpms to remove bubbles and an initial capture was acquired on the Viewlux (Perkin Elmer) with exciation at 480 nm and emission at 540 nm for 25 seconds to omit any auto fluorescent compounds. The plates were then incubated for 10 minutes at room temperature. […] The plates were again read on the Viewlux with exciation at 480 nm and emission at 540 nm for 25 seconds.
Potency means the concentration at half of the fitted maximal effect.

Row | Structure (SMILES) | Potency
1 | CC(=O)c1ccc(S(=O)(=O)N2CCN(c3nc4c(C)c(C)ccc4cc3C#N)CC2)cc1 | inactive
2 | O=Cc1cn(Cc2ccc(F)cc2Cl)c2ccccc12 | 15.8 µM (active)
3 | Cc1ccc(Oc2cnn(-c3ccccc3)c(=O)c2Br)cc1 | inactive
4 | CCOC(=O)c1cccc(C2=C(CNC(=O)c3ccncc3)[C@H]3CC[C@@H](C2)N3Cc2ccccc2)c1 | inactive
5 | O=c1[nH]c(=S)[nH]c(O)c1/C=C1\C=Nc2ccccc21 | inactive
